PubChem BioAssay

Molecular target: Alpha-2C adrenergic receptor (Homo sapiens) (UniProt P18825)
Experiment: modulators of alpha2C/GIRK thallium flux, primary screen, cell-based, HEK293 alpha2C/GIRK1/2 (AID 624;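 active means fluorescence slope after compound addition differing from the mean of all screened samples at 99.7% confidence, in either direction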;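 further: slope of fluorescence ratio to pre-addition baseline per second over 15 to 24 s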)
Details: thallium flux BTC fluorescence, at 10 µM, actives lie on both sides

Sequence of Alpha-2C adrenergic receptor (Homo sapiens) (P18825 whole entry, looked up): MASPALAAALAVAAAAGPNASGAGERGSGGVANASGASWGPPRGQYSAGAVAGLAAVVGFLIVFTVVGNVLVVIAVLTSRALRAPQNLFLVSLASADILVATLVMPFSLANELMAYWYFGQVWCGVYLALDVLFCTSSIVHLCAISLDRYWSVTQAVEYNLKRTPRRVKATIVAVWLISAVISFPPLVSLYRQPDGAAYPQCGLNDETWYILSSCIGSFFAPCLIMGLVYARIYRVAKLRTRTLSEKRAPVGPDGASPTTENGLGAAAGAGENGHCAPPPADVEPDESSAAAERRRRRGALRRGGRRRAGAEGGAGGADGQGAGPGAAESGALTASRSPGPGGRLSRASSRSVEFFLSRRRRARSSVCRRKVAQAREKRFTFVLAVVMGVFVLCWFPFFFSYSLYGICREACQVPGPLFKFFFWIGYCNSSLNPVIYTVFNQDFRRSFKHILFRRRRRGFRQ

slope, inactive:
Cc1onc(-c2c(Cl)cccc2Cl)c1C(=O)N1CCc2ccccc21 0.00899
CN1CCN(C2=C(Cl)C(=O)N(c3cccc(Cl)c3)C2=O)CC1 0.00541
COc1ccc(CCNC(=O)c2ccncc2)cc1OC 0.00561
O=c1c2cc(Cl)ccc2[nH]c(=S)n1Cc1ccco1 0.00334
Nc1nc(SCc2nc3scc(-c4cccs4)c3c(=O)[nH]2)n[nH]1 0.00447
Cn1c(=O)c2c([nH]c(=O)n2C)n(C)c1=O 0.00554
COc1ccccc1CN1CC(C(=O)NCc2cccnc2)CC1=O (stereo not given) 0.00742
COc1ccc(-n2nnnc2SCC(=O)c2ccc(O)c(O)c2)cc1 0.00395
Cc1ccc2c(c1)N(CC(=O)Nc1ccc3c(c1)OCCO3)C(=O)CO2 0.0057
Cc1nc2ccc(N3C(=O)CCC3=O)cc2[nH]1 0.00593
CCOC(=O)c1oc2ccccc2c1NC(=O)c1cccc(OC)c1OC 0.00654
CCC(C)NC(=O)c1ccccc1NC(=O)C(C)N(c1ccccc1)S(C)(=O)=O (stereo not given) 0.00595
O=C(Nc1sc2c(c1C(=O)NCc1ccco1)CCCC2)c1ccc2c(c1)OCO2 0.00669
CCOC(=O)c1ccc(NS(=O)(=O)c2ccc3c(c2)CCCN3C(C)=O)cc1 0.00506
CC12COC3(C(=O)Nc4ccc(Cl)cn4)CC1CCC32C (stereo not given) 0.00598
CC1CCC2C(C1)c1sc(=O)[nH]c1SC2(C)C (stereo not given) 0.00605
Brc1ccc(-c2csc(/N=C/N3CCOCC3)n2)cc1 0.00566
Cc1nnc(SCc2cn3ccsc3n2)n(N)c1=O 0.00624
CCOc1ccc(-c2nnc(N)s2)cc1 0.00563
C=CCn1c(=O)c(C(=O)Nc2ccccc2C(=O)OCC)c(O)c2ccccc21 0.00716
C=CCn1c(COc2ccccc2)nnc1SCC(=O)C(C)(C)C 0.00312
O=C(c1ccco1)N1CCN(C(=O)c2cc3c(s2)-c2ccccc2OC3)CC1 0.00801
O=C(NCc1cccs1)C1CCCN(c2ncccn2)C1 (stereo not given) 0.00547
Cc1cc(C)c2[nH]c(=O)c(C(c3nnnn3Cc3ccc4c(c3)OCO4)N3CCC(C)CC3)cc2c1 (stereo not given) 0.0051
COc1cccc(-c2nc(CS(=O)(=O)CC(=O)Nc3cc(C)ccc3C)c(C)o2)c1 0.00688
Cc1ccc(C2=Nc3ccccc3NC(C)(c3ccc(C)o3)C2)o1 (stereo not given) 0.00401
CCOC(=O)c1ccc(N=c2sc(C(=O)OC)cc(=O)n2Cc2ccco2)cc1 0.00678
COc1ccc2c(c1)C(C)=CC(C)(C)N2C(=O)CSc1nnc(-c2ccc(C)cc2)o1 0.00352
CC(C)C1N=C2c3ccccc3N=C(SCc3cc(=O)n4ccccc4n3)N2C1=O (stereo not given) 0.00398
CCCCN(CCCC)CCn1cnc2c([nH]c3ccc(OC)cc32)c1=O 0.00685
CC1CC(=O)c2cnc(NCC3CCCO3)nc2C1 (stereo not given) 0.00446
CCC(CO)Nc1ncnc2c1cnn2-c1ccc(Cl)cc1 (stereo not given) 0.00667
CC(C)CCNC(=O)C(C)N(Cc1ccc(F)cc1)C(=O)c1ccc(CN2CCCCC2)o1 (stereo not given) 0.00436
O=C(OC1CCOC1=O)c1ccc(S(=O)(=O)N2CCCCCC2)cc1 (stereo not given) 0.00585
COC(=O)C1C(=O)c2c([nH]c(C(=O)OCCOC(C)C)c2C)CC1C (stereo not given) 0.00401
CC(=O)c1cc(-c2ccc(F)cc2)n(CCC(=O)Nc2cc(C)[nH]n2)c1C 0.00525
CCCn1c(=O)c2ccccc2n2c(SCCOc3ccccc3F)nnc12 0.00598
O=C1c2ccccc2C(Nc2ccc(F)c(Cl)c2)N1Cc1ccco1 (stereo not given) 0.0049
COCCn1c(COc2ccc(Cl)cc2)nnc1SCC(N)=O 0.00579
CCOC(=O)N1CCN(S(=O)(=O)c2ccc(F)c(C(=O)Nc3cc(C)cc(C)c3)c2)CC1 0.00302

Tested on: not listed separately
Experiment: inhibitors of Sendai virus-induced IRF3 signaling, primary screen, TLR/RLR signaling modifier project, cell-based, Sendai virus stimulus, luciferase, 10K MLSCN set (AID 602276);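 further: firefly luciferase from ISG56 promoter only with Renilla not read in this screen; 0% = Sendai virus plus DMSO and 100% = medium plus DMSO without virus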
Details: HEK293 RL24 IRF3 luciferase reporter, at 10 µM, hits give high values

inhibition, inactive:
Cc1onc(-c2c(Cl)cccc2Cl)c1C(=O)N1CCc2ccccc21 23.7%
CN1CCN(C2=C(Cl)C(=O)N(c3cccc(Cl)c3)C2=O)CC1 5.11%
COc1ccc(CCNC(=O)c2ccncc2)cc1OC 17.7%
O=c1c2cc(Cl)ccc2[nH]c(=S)n1Cc1ccco1 9.24%
Nc1nc(SCc2nc3scc(-c4cccs4)c3c(=O)[nH]2)n[nH]1 1.51%
Cn1c(=O)c2c([nH]c(=O)n2C)n(C)c1=O 18%
COc1ccccc1CN1CC(C(=O)NCc2cccnc2)CC1=O (stereo not given) 7.79%
COc1ccc(-n2nnnc2SCC(=O)c2ccc(O)c(O)c2)cc1 13.7%
Cc1ccc2c(c1)N(CC(=O)Nc1ccc3c(c1)OCCO3)C(=O)CO2 38.1%
Cc1nc2ccc(N3C(=O)CCC3=O)cc2[nH]1 6.8%
CCOC(=O)c1oc2ccccc2c1NC(=O)c1cccc(OC)c1OC -0.203%
CCC(C)NC(=O)c1ccccc1NC(=O)C(C)N(c1ccccc1)S(C)(=O)=O (stereo not given) 5.01%
O=C(Nc1sc2c(c1C(=O)NCc1ccco1)CCCC2)c1ccc2c(c1)OCO2 -29.8%
CCOC(=O)c1ccc(NS(=O)(=O)c2ccc3c(c2)CCCN3C(C)=O)cc1 1.89%
CC12COC3(C(=O)Nc4ccc(Cl)cn4)CC1CCC32C (stereo not given) -1.35%
CC1CCC2C(C1)c1sc(=O)[nH]c1SC2(C)C (stereo not given) -1.58%
Brc1ccc(-c2csc(/N=C/N3CCOCC3)n2)cc1 -73.1%
Cc1nnc(SCc2cn3ccsc3n2)n(N)c1=O 17.8%
CCOc1ccc(-c2nnc(N)s2)cc1 -27%
C=CCn1c(=O)c(C(=O)Nc2ccccc2C(=O)OCC)c(O)c2ccccc21 16.9%
C=CCn1c(COc2ccccc2)nnc1SCC(=O)C(C)(C)C 3.19%
O=C(c1ccco1)N1CCN(C(=O)c2cc3c(s2)-c2ccccc2OC3)CC1 -15%
O=C(NCc1cccs1)C1CCCN(c2ncccn2)C1 (stereo not given) 12.7%
Cc1cc(C)c2[nH]c(=O)c(C(c3nnnn3Cc3ccc4c(c3)OCO4)N3CCC(C)CC3)cc2c1 (stereo not given) -4.82%
COc1cccc(-c2nc(CS(=O)(=O)CC(=O)Nc3cc(C)ccc3C)c(C)o2)c1 5.73%
Cc1ccc(C2=Nc3ccccc3NC(C)(c3ccc(C)o3)C2)o1 (stereo not given) -47.1%
CCOC(=O)c1ccc(N=c2sc(C(=O)OC)cc(=O)n2Cc2ccco2)cc1 -17.5%
COc1ccc2c(c1)C(C)=CC(C)(C)N2C(=O)CSc1nnc(-c2ccc(C)cc2)o1 -7.74%
CC(C)C1N=C2c3ccccc3N=C(SCc3cc(=O)n4ccccc4n3)N2C1=O (stereo not given) 6.75%
CCCCN(CCCC)CCn1cnc2c([nH]c3ccc(OC)cc32)c1=O 4.54%
CC1CC(=O)c2cnc(NCC3CCCO3)nc2C1 (stereo not given) 6.29%
CCC(CO)Nc1ncnc2c1cnn2-c1ccc(Cl)cc1 (stereo not given) 38.4%
CC(C)CCNC(=O)C(C)N(Cc1ccc(F)cc1)C(=O)c1ccc(CN2CCCCC2)o1 (stereo not given) 7.35%
O=C(OC1CCOC1=O)c1ccc(S(=O)(=O)N2CCCCCC2)cc1 (stereo not given) 5.47%
COC(=O)C1C(=O)c2c([nH]c(C(=O)OCCOC(C)C)c2C)CC1C (stereo not given) -33.4%
CC(=O)c1cc(-c2ccc(F)cc2)n(CCC(=O)Nc2cc(C)[nH]n2)c1C 4.04%
CCCn1c(=O)c2ccccc2n2c(SCCOc3ccccc3F)nnc12 -3.21%
O=C1c2ccccc2C(Nc2ccc(F)c(Cl)c2)N1Cc1ccco1 (stereo not given) 5.4%
COCCn1c(COc2ccc(Cl)cc2)nnc1SCC(N)=O 18.2%
CCOC(=O)N1CCN(S(=O)(=O)c2ccc(F)c(C(=O)Nc3cc(C)cc(C)c3)c2)CC1 1.83%
